# Results from PubChem BioAssay.
# Results filed as inconclusive are left out. Active and inactive are the calls of the source. Unless noted, no stated cut-off is given here; in the data, active means inhibition above about 80%; inactive means the rest.
# Legend:
# [1] = SU-DIPG-XXV glioma cell viability, MIPE5.0 library, qHTS (AID 1347068; cut-off not given, nearly all actives have IC50 up to about 30 µM)
# [2] = LFS_MB_P medulloblastoma growth inhibition, cell-based, chromothripsis tumors, cisplatin or BGB combos (AID 1671449); settings: LFS_MB_P medulloblastoma cells;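 further: cells exposed for 96 hours; 0% = vehicle DMSO and 100% = killing by high DMSO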
# [3] = HDN33 neuroblastoma growth inhibition, cell-based, chromothripsis tumors, cisplatin or BGB combos (AID 1671450); settings: HDN33 neuroblastoma cells, stronger effect = higher value;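 further: cells exposed to compound for four days; 0% = vehicle DMSO and 100% = cell killing by high DMSO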
# [4] = ICB984 medulloblastoma cell growth inhibition, synergistic combos for chromothripsis tumors, cisplatin or BGB combos (AID 1671451; call rule not given here;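 further: cells exposed for 96 hours before readout; 0% = vehicle DMSO and 100% = killing by high DMSO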); settings: ICB984 medulloblastoma cells, drug combinations, stronger effect = higher value
# [5] = LFS_MB_1R medulloblastoma cell growth inhibition, synergistic combos for chromothripsis tumors, cisplatin or BGB combos (AID 1671452); settings: LFS_MB_1R medulloblastoma cells, stronger effect = higher value;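 further: cells exposed for 96 hours before readout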
# [6] = HTB85 osteosarcoma cell growth inhibition, synergistic combos for chromothripsis tumors, BGB or cisplatin IC20 combos (AID 1671453); settings: HTB85 osteosarcoma cells, drug combinations, stronger effect = higher value;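 further: cells exposed for 96 hours before readout; 0% = vehicle DMSO and 100% = high DMSO killing control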
# [7] = CRL2098 osteosarcoma cell growth inhibition, synergistic combos for chromothripsis tumors, BGB or cisplatin IC20 combos (AID 1671454); settings: CRL2098 osteosarcoma cells, drug combinations, stronger effect = higher value;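 further: cells exposed for 96 h before readout; 0% = vehicle DMSO and 100% = killing by high DMSO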
# [8] = HD-MB03 medulloblastoma cell growth inhibition, synergistic combos for chromothripsis tumors, BGB or cisplatin IC20 combos (AID 1671455; in the data active means inhibition above about 83%;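 further: 0% = vehicle DMSO and 100% = high DMSO as cytotoxic control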); settings: HD-MB03 medulloblastoma cells, stronger effect = higher value
# [9] = UWB1.289 ovarian carcinoma cell growth inhibition, synergistic combos for chromothripsis tumors, BGB or cisplatin combos (AID 1671456); settings: UWB1.289 ovarian carcinoma cells, stronger effect = higher value;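 further: cells exposed to compound for four days; 0% = vehicle DMSO and 100% = killing by high DMSO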
# [10] = LFS_MB_2R medulloblastoma cell growth inhibition, synergistic combos for chromothripsis tumors, cisplatin combos (AID 1671457); settings: LFS_MB_2R medulloblastoma cells, stronger effect = higher value;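 further: cells exposed to compound for four days before readout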
# [11] = MDA-MB-436 breast carcinoma cell growth inhibition, synergistic combos for chromothripsis tumors, BGB or cisplatin combos (AID 1671458; call rule not given here;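 further: cells exposed for 96 hours; 0% = vehicle DMSO and 100% = killing by high DMSO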); settings: MDA-MB-436 breast carcinoma growth inhibition, drug combinations, stronger effect = higher value
# [12] = UWB1.289_BRCA1 ovarian cancer growth, cell-based, BGB or cisplatin combinations (AID 1671459); settings: UWB1.289 BRCA1 ovarian carcinoma, drug combinations, stronger effect = higher value
# [13] = human astrocyte viability loss, single and combined drugs, cytotoxicity control for chromothriptic childhood tumor combination screen, cell-based, BGB or cisplatin IC20 combos (AID 1671460); settings: Human astrocytes, drug combinations, stronger effect = higher value;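 further: cells exposed to compounds for 96 hours before viability readout; 0% = vehicle and 100% = killing control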
# [14] = growth inhibition of BT084 medulloblastoma cells, cell-based, ICGC_MB145, cisplatin and BGB IC40 combos (AID 1671461); settings: drug combinations, stronger effect = higher value;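 further: cells exposed to drugs for 96 hours; 0% = vehicle DMSO and 100% = high DMSO full killing control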
# [15] = growth inhibition of RCMB18 medulloblastoma cells, cell-based, cisplatin and BGB IC40 combos (AID 1671462); settings: stronger effect = higher value;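 further: cells exposed to compound for four days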
# [16] = growth inhibition of CRL1545 osteosarcoma cells, cell-based, cisplatin and BGB IC20 combos (AID 1671464); settings: stronger effect = higher value;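 further: cells exposed to compound for 96 hours before readout; 0% = vehicle DMSO and 100% = high DMSO killing control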
# [17] = sensitizers of A549 cells to miR-34 induction, primary screen, imaging, A549 dox-inducible miR-34, nuclei and caspase counts (AID 1347080;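 active means compounds whose cell count with miR-34 switched on is under 0.7 times the count with it off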); settings: A549 miR-34 inducible, Hoechst nuclei count, 48 h
# [18] = measured here: combination with BGB IC40, at 0.05 µM
# [19] = measured here: with BGB IC20 combination, at 0.5 µM
# [20] = measured here: with cisplatin IC20 combination, at 0.5 µM
# [21] = measured here: combination with cisplatin, at 0.5 µM
# [22] = measured here: combination with cisplatin, at 5 µM
smiles,measurement,setting,value
CCC1CCCCN1C(=O)n1ncc(C(O)(c2ccccc2)c2ccccc2)n1 (stereo not given),outcome,[1],inactive
NCCOc1cc(C(=O)Nc2cc(OCCN)c3ccccc3n2)nc(C(=O)Nc2cc(OCCN)c3ccccc3n2)c1,outcome,[1],inactive
same,inhibition,"[2]; at 0.5 µM, stronger effect = higher value",2.22% (inactive)
same,inhibition,"[2]; measured here: combination with BGB IC20, at 0.005 µM",-38.8%
same,inhibition,"[2]; measured here: combination with BGB IC40, at 0.005 µM",62.7%
same,inhibition,[2]; [18],-24.9%
same,inhibition,"[2]; measured here: combination with cisplatin, at 0.5 µM, stronger effect = higher value",12.8%
same,inhibition,"[2]; measured here: combination with cisplatin, at 5 µM, stronger effect = higher value",-64.9%
same,inhibition,"[3]; BGB combo, at 5 µM",-54.1%
same,inhibition,[3]; at 0.5 µM,-9.7% (inactive)
same,inhibition,"[3]; cisplatin combo, at 5 µM",-17.5%
same,inhibition,[3]; [19],-37.5%
same,inhibition,[3]; [20],8.64%
same,inhibition,"[3]; single agent, at 5 µM",-33.3%
same,inhibition,"[4]; BGB IC20 combo, at 0.005 µM",-1.03%
same,inhibition,"[4]; BGB IC40 combo, at 0.005 µM",-1.14%
same,inhibition,"[4]; BGB IC40 combo, at 0.05 µM",41.5%
same,inhibition,[4]; at 0.5 µM,-7.14% (inactive)
same,inhibition,"[4]; cisplatin combo, at 0.05 µM",38.8%
same,inhibition,"[4]; cisplatin combo, at 0.5 µM",5%
same,inhibition,"[4]; cisplatin combo, at 5 µM",-7.59%
same,inhibition,"[4]; measured here: 5 uM single agent, at 5 µM",-6.04%
same,inhibition,[5]; at 0.5 µM,-45.4% (inactive)
same,inhibition,[5]; [18],-42.8%
same,inhibition,[5]; [21],-52.8%
same,inhibition,[5]; [22],-9.07%
same,inhibition,[6]; at 0.5 µM,-5.41% (inactive)
same,inhibition,"[6]; measured here: with BGB IC20, at 0.5 µM",16.9%
same,inhibition,"[6]; measured here: with BGB IC20, at 5 µM",14.7%
same,inhibition,"[6]; measured here: with cisplatin IC20, at 0.5 µM",-18.6%
same,inhibition,"[6]; measured here: with cisplatin IC20, at 5 µM",11.6%
same,inhibition,"[6]; single agent, at 5 µM",-2.66%
same,inhibition,[7]; at 0.5 µM,-35.9% (inactive)
same,inhibition,"[7]; measured here: combination with BGB at IC20, at 0.5 µM",-36.6%
same,inhibition,"[7]; measured here: combination with cisplatin at IC20, at 0.5 µM",-37.8%
same,inhibition,[8]; at 0.5 µM,-13.1% (inactive)
same,inhibition,"[8]; measured here: combo with BGB at IC20, at 0.5 µM",-12.1%
same,inhibition,"[8]; measured here: combo with cisplatin at IC20, at 0.5 µM",-20.4%
same,inhibition,[9]; at 0.5 µM,-1.71% (inactive)
same,inhibition,"[9]; measured here: inhibition with BGB combination, at 0.05 µM",-20.7%
same,inhibition,"[9]; measured here: inhibition with cisplatin combination, at 0.05 µM",-14.5%
same,inhibition,[10]; at 0.5 µM,-18.8% (inactive)
same,inhibition,[10]; [21],-2.5%
same,inhibition,[10]; [22],-13.9%
same,inhibition,[11]; at 0.5 µM,0.88% (inactive)
same,inhibition,"[11]; measured here: BGB combination, at 0.5 µM",5.33%
same,inhibition,"[11]; measured here: BGB combination, at 5 µM",54.3%
same,inhibition,"[11]; measured here: cisplatin combination, at 0.5 µM",-17.7%
same,inhibition,"[11]; measured here: cisplatin combination, at 5 µM",63.8%
same,inhibition,"[12]; BGB combination, concentration series, at 5 µM",15.3%
same,inhibition,[12]; at 0.5 µM,-6.49% (inactive)
same,inhibition,"[12]; cisplatin combination, concentration series, at 5 µM",19.1%
same,inhibition,[13]; at 0.5 µM,5.8% (inactive)
same,inhibition,"[13]; measured here: combo with BGB IC20, at 0.5 µM",5.26%
same,inhibition,"[13]; measured here: combo with cisplatin IC20, at 0.5 µM",9.36%
same,inhibition,[14]; at 0.5 µM,-11.2% (inactive)
same,inhibition,"[14]; cisplatin combination, at 0.5 µM",-3.81%
same,inhibition,"[14]; cisplatin combination, at 5 µM",-140%
same,inhibition,"[14]; measured here: BGB IC40 combination 0.05 uM, at 0.05 µM",-28.5%
same,inhibition,"[14]; single agent, at 5 µM",-22.2%
same,inhibition,[15]; at 0.5 µM,-16.6% (inactive)
same,inhibition,"[15]; cisplatin combo, at 5 µM",-19.4%
same,inhibition,"[15]; measured here: BGB IC40 combination, at 0.05 µM",-9.5%
same,inhibition,[15]; [21],-38.3%
same,inhibition,"[15]; single agent, at 5 µM",-10.4%
same,inhibition,[16]; at 0.5 µM,11.6% (inactive)
same,inhibition,[16]; [19],-1.76%
same,inhibition,[16]; [20],17%
same,inhibition,"[16]; single agent, at 0.05 µM",-15.4%
same,inhibition,"[16]; single agent, at 5 µM",55%
CN(CCO)C1CCN(c2ccc(Nc3ncc4c5ccnc(F)c5n(C5CCCC5)c4n3)nc2)CC1,outcome,[1],inactive
CCCCC/C=C/C/C=C/CCCCCCCC(=O)O,fold change,"[17]; stronger effect = lower value, cell number ratio, induced over uninduced",1.12 (inactive)
same,fold change,[17]; measured here: relative caspase fold change +Dox/-Dox,0.989
same,cell count,"[17]; measured here: total cells with miR-34 induction, stronger effect = lower value",6880
same,cell count,[17]; measured here: total cells without miR-34 induction,6150
